Compounds with a hit are over-represented: about 1.6% of the library has one in this group of screens.
KCNQ2 inh = KCNQ2 (rat) channel inhibition | B-score at 10 µM | 310,000 compounds, 1.1% hits | CHO-K1 KCNQ2, FluxOR thallium flux, 20 min; stronger effect = lower value | AID 2156;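 active means fluorescence ratio B-score at most minus 3 library SDs, with starting brightness B-score within 2 library SDs, cut at about -5.5 in these data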
Target sequence (O88943 whole entry, looked up): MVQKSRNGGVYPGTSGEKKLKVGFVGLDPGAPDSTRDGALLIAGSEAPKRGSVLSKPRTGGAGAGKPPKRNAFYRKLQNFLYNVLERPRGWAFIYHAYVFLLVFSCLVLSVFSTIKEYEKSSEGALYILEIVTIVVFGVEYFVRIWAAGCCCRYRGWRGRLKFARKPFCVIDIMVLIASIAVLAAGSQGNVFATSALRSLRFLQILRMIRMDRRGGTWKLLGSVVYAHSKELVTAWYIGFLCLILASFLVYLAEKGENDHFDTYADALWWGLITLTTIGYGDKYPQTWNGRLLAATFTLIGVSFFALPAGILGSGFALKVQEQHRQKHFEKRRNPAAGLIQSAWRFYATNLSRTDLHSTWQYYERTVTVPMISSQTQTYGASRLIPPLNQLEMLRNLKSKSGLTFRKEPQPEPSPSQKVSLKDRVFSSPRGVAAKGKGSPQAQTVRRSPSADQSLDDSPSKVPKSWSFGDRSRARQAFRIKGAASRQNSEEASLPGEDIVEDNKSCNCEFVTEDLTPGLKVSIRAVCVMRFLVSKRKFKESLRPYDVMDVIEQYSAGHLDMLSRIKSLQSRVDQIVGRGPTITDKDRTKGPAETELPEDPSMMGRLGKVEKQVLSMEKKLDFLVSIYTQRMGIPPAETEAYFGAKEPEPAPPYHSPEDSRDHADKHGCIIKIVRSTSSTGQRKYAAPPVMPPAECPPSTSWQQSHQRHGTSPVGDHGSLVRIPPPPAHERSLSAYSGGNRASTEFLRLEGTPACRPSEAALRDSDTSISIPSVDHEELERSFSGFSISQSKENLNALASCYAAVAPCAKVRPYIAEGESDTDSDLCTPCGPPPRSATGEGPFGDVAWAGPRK
KCNQ2 pot = enhances the rat KCNQ2 potassium channel; 310,000 compounds, 0.54% hits; O88943; B-score at 10 µM; CHO-K1 KCNQ2, FluxOR thallium flux fluorescence; stronger effect = higher value;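 active means fluorescence ratio B-score at least 3 SD of library B-scores, with initial fluorescence B-score within 3 of them, cut at about 5.3 in these data; same plate scores as AID 2156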;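 further: B-score of peak minus minimum over baseline fluorescence ratio after K+ and Tl+ stimulus; positive B-score means potentiation of KCNQ2 with more thallium influx and brighter signal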
Starred values were filed as active, the others as inactive; i = inactive; / = not tested or not shown.

SMILES	KCNQ2 inh	KCNQ2 pot
Cc1ccc2oc(C(=O)N(C)Cc3ccc(C)o3)c(C)c2c1	-7.9*	-7.9
CCCCC(=O)Nc1cccc(NC(=O)c2cccnc2Cl)c1	i	/
COc1ccccc1S(=O)(=O)Cc1ccc(C(=O)N2CCN(c3ccc(C)cc3)C(C)C2)o1 (configuration not stated)	-6.6*	-6.6
Cn1nc(C(=O)Nc2ccccc2N2CCCC2)c2ccccc2c1=O	-5.6*	-5.6
CCOC(=O)c1sc(NC(=O)Cc2c(F)cccc2Cl)nc1C	i	/
COc1ccc2nc(N3CCCCC3)c(/C=C3\SC(=S)NC3=O)cc2c1	i	11*
Cc1ccc(NC(=O)c2ccccn2)c(Br)c1	i	/
CS(=O)(=O)N(CC(=O)N1CCCC1)c1ccccc1Br	i	1.2
O=C(OCc1ccccc1F)c1cc2ccccc2cc1O	i	/
Cc1cc(Cn2nc(-c3ccccc3)cc2C(=O)NCc2cccc(Br)c2)on1	i	0.29
Cc1ccccc1Nc1nc(N)nc(COC(=O)/C=C/c2ccco2)n1	i	1.7
Cc1sc(NC(=O)C2CSC3(C)CCC(=O)N23)nc1-c1ccccc1 (configuration not stated)	-6.9*	-6.9
O=C(c1cccs1)c1c[nH]cc1-c1ccccc1	i	0.14
CC(NC(=S)NCc1ccccc1)C12CC3CC(CC(C3)C1)C2 (configuration not stated)	i	/
Cc1cc(C)n2nc(SCC(=O)Nc3ccccc3C)nc2n1	i	0.04
COc1cccc(-n2c(CN3CCN(c4cccc(C)c4)C(C)C3)nc3ccc([N+](=O)[O-])cc3c2=O)c1 (configuration not stated)	-5.8*	-5.8
Cc1cc(C)nc(NCCCc2ccccc2)n1	i	/
Cc1ccccc1CNC(=O)C1CCC(=O)N(Cc2cccc(F)c2)C1 (configuration not stated)	-6.3*	-6.3
CC12CCC(C(=O)Nc3cccc(Cl)c3)(C(Br)C1=O)C2(C)C (configuration not stated)	i	7*
CCN1C(=O)c2ccc(C(=O)Nc3ccc(O)cc3C)cc2C1=O	i	0.44
Cc1cc(OCc2cc(C(=O)NCCN3CCCCC3CO)no2)cc(C)c1Cl (configuration not stated)	-7.9*	-7.9
Cc1cc(C)nc(SC2CCCCC2NS(=O)(=O)c2ccccc2)n1 (configuration not stated)	i	0.33
CCCCCCC(O)(c1ccccc1)C(CN1CCOCC1)c1ccccc1 (configuration not stated)	i	0.4
O=C1c2ccccc2C(=O)N1CCC(c1ccc(F)cc1)c1ccco1 (configuration not stated)	i	/
O=C1c2cccc(OCc3ccc(F)cc3)c2CCN1Cc1ccccc1	-6.5*	-6.5
SMILES	KCNQ2 inh	KCNQ2 pot
CCc1nnc(NS(=O)(=O)c2ccc(NC(=O)c3cccc(Cl)c3)cc2)s1	i	/
CCCCNC(=O)CCSc1ccc(C)cc1	i	/
CCC(C(=O)N1CCN(c2ccccc2OC)CC1)c1ccccc1 (configuration not stated)	i	/
Cc1ncc(CN2CCCC(C(=O)Nc3ccc(-c4cccc(F)c4)cc3)C2)n1C (configuration not stated)	-5.7*	-5.7
Cc1[nH]c(=O)c(C(=O)/C=C/c2ccccc2F)c2c1CCCC2	i	/
CC(=O)OC(C)[C@H]1CC[C@H]2[C@@H]3CC[C@H]4C[C@@H](OC(C)=O)CC[C@]4(C)C3=CC[C@]12C (some centres not stated)	i	/
S=c1nc[nH]c2c1sc1nc(-c3ccccc3)c3c(c12)CCCC3	i	16*
Nc1ccccc1Sc1c[nH]c2ccccc12	i	2
Cc1nn(-c2ccccc2)c(-c2ccccc2[N+](=O)[O-])c1C(=O)O	i	0.01
CCCC(=Nc1ccccc1OC)C1=C(O)CC(c2ccccc2)CC1=O (configuration not stated)	i	/
CCC(C)(C)n1nnnc1C(c1ccc(C)cc1)N1CCSCC1 (configuration not stated)	i	/
COc1cc2c(cc1OC)C(C)N(S(=O)(=O)c1cccs1)CC2 (configuration not stated)	i	1.2
O=C(NNC(=O)c1ccc2[nH]c(=O)c(=O)[nH]c2c1)c1cccc(Br)c1	i	/
Cc1ccc(C(C)NC(=O)C2CCCC2)c(C)c1 (configuration not stated)	i	0.67
CC(C)C(=O)Nc1nnc(SCC(=O)NC2CCCC2)s1	i	/
Cc1c(C(=O)N2CCCCCC2)c(S(=O)(=O)Nc2ccc(F)cc2)c(C)n1C	i	/
Cc1ccc(-n2nc3c(N4CCC(C(=O)NCc5cccc(F)c5)CC4)nnc(C)c3c2C)cc1	i	/
c1ccc(C[n+]2c(-c3ccccc3)csc2Nc2ccccc2)cc1	i	/
O=S(=O)(NCCCCNS(=O)(=O)c1ccc(F)cc1)c1ccc(F)cc1	i	/
CC1(CCc2ccccc2)NC(=S)N(c2ccc(Cl)cc2)N1 (configuration not stated)	i	/
O=C(CSc1cccc(C(F)(F)F)c1)NCc1ccccc1	i	16*
CCOC(=O)C1=C(C)NC(=S)NC1c1ccc(-c2ccc(Cl)cc2)o1 (configuration not stated)	i	7.8*
COc1ccccc1C1CCN(C(=O)c2ccc(C(C)(C)C)cc2)CC1	-6.5*	-6.5
COCCCNC(=S)N1CCN(c2nc(-c3ccccc3)cs2)CC1	i	0.5
Cc1ccc(OCCN2CCN(c3ncnc4sc(C)c(C)c34)CC2)cc1	i	/
SMILES	KCNQ2 inh	KCNQ2 pot
CCc1ccc(N/C(SCc2ccccc2C)=C(/C#N)C(=O)NCc2ccco2)cc1	-6.1*	-6.1
COc1ccc(-c2ccc(/C=N/NC(=O)Cc3nnc(N)s3)o2)cc1Cl	-7.4*	-7.4
O=C(NCCN1CCOCC1)C1CC(=O)N(c2ccc(Cl)cc2)C1 (configuration not stated)	i	0.31
O=C(c1ccccc1)n1ccc(-c2cccs2)n1	i	8.6*
Cc1ccccc1CC(=O)Nc1cccnc1	i	0.5
CN(CCOc1ccc(Br)cc1)C(=O)CNC(=O)c1ccc2ccccc2c1	-6.5*	-6.5
Cc1c(-c2ccccc2)nc2ccccc2c1C(=O)NCc1cccs1	i	/
COc1ccc(/C=N/NC(=O)c2ccccc2OCc2ccccc2)c(OC)c1	-6.8*	-6.8
Cc1cc(=O)[nH]c(SCC(=O)N2CCCc3ccccc32)n1	-6.2*	-6.2
Cc1ccc(SCc2ccc(C(=O)Nc3cccc([N+](=O)[O-])c3C)cc2)cc1	-5.6*	-5.6
Cc1cc(C(=O)NCc2cccc(Cl)c2)c2ccccc2n1	i	/
CCC(Sc1nc(C)cc(C)n1)C(=O)Nc1cc(C)on1 (configuration not stated)	i	/
Cc1cc(C)n(C(=O)CNC(=O)c2cccc(F)c2)n1	i	2.3
CSc1ccc(S(=O)(=O)NCc2ccccc2)cc1	i	/
COc1ccccc1C1(CC(=O)O)CCOC(C(C)C)C1 (configuration not stated)	i	/

Screening results from PubChem.
